# About 83,000 compounds went through this panel and 20% of them were active in at least one assay; those are over-represented in the sample as a whole.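 96-well plates, one dose, 48 hours. Percent growth reported; active if below 10.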 Unmarked numbers belong to inactive results. Calls of active or inactive are those of the source.
# Columns and labels:
# Test in all cases: NCI-60 one-dose screen, 48 h (100 = growth as untreated, 0 = no growth, -100 = all killed)
# Conditions in all cases: 10 µM unless noted
# NCI-H23 lung = test system: NCI-H23 lung
# NCI-H226 lung = test system: NCI-H226 lung
# NCI-H322M lung = test system: NCI-H322M lung
# HOP-62 NSCLC = test system: HOP-62 NSCLC
# NCI-H460 lung = test system: NCI-H460 lung
# HOP-92 NSCLC = test system: HOP-92 NSCLC
# NCI-H522 lung = test system: NCI-H522 lung
# A549/ATCC NSCLC = test system: A549/ATCC NSCLC
# 786-0 renal = test system: 786-0 renal
# COLO 205 colon = test system: COLO 205 colon
SMILES,growth (NCI-H23 lung),growth (NCI-H226 lung),growth (NCI-H322M lung),growth (HOP-62 NSCLC),growth (NCI-H460 lung),growth (HOP-92 NSCLC),growth (NCI-H522 lung),growth (A549/ATCC NSCLC),growth (786-0 renal),growth (COLO 205 colon)
CC(=O)OC[C@@]1(C)C2CC[C@]3(C)C(CC=C4C5CC(C)(C)CC[C@]5(C(=O)Nc5cccc(C)c5)CC[C@]43C)[C@@]2(C)C[C@@H](OC(C)=O)[C@@H]1OC(C)=O (stereo not given in full),45%,39%,65.9%,40.4%,12.7%,50.8%,40.3%,40.7%,53.4%,45.7%
CSc1ccccc1NC(=O)c1ccc2nn(/C(C#N)=C/c3ccccn3)nc2c1,-83.9% (active),-96.8% (active),25.3%,0.554% (active),-36.9% (active),-23.8% (active),-92.7% (active),0.0722% (active),-96.5% (active),-84% (active)
N#Cc1ccc(/C=N/NC(=O)c2[nH]c3ccc(Br)cc3c2-c2ccccc2)o1,3.75% (active),22.9%,41.3%,16.6%,1.47% (active),-2.77% (active),-36.4% (active),12.7%,-1.06% (active),-25.2% (active)
COc1cc2c(c(OC)c1OC)C(=O)CC(c1cccc(NC(=O)c3cccc([N+](=O)[O-])c3)c1)O2 (stereo not given),38.2%,38.4%,63.3%,47.9%,35.4%,17%,-7.5% (active),43.8%,59.7%,51.8%
O=C(COc1ccc(NC(=O)Nc2ccccc2)cc1)N=Nc1c(O)[nH]c2ccc([N+](=O)[O-])cc12,10.5%,18.6%,37.7%,24.5%,49.1%,-72.4% (active),-48% (active),101%,16.7%,-29.9% (active)
CCCCc1c(Nn2cnnn2)no[n+]1[O-],56.2%,82%,66.7%,81.6%,36.5%,46.4%,-21.9% (active),66.4%,56.2%,60.8%
COc1ccc(C(=O)Nc2n[nH]c(Nc3ccccc3)c2C#N)cc1,110%,117%,106%,124%,101%,125%,104%,117%,104%,106%
Cc1cc2nc3c4ccccc4n(CCCN(C)C)c3nc2cc1C,-53.4% (active),4.65% (active),-22.6% (active),-0.831% (active),-25.7% (active),-18.2% (active),-58.7% (active),6.71% (active),3.7% (active),-86.3% (active)
CC(C)Sc1nc(NCCc2c[nH]c3ccccc23)c(C#N)c(-c2ccc(F)cc2)n1,46.2%,54.5%,85.2%,51.9%,5.26% (active),20.1%,39.8%,51.4%,14.4%,28.9%
COc1cc(OC)cc(C(=O)Nc2cccc(-c3cn(-c4ccc(S(N)(=O)=O)cc4)nn3)c2)c1,80.3%,57.5%,89.9%,6.62% (active),82.8%,24.2%,69.1%,90.9%,74.6%,109%
O=C(COc1ccc(NC(=O)Nc2ccc(Cl)c(Cl)c2)cc1)N=Nc1c(O)[nH]c2ccc([N+](=O)[O-])cc12,62.1%,90.1%,85.3%,76.4%,3.51% (active),94%,61.1%,62.4%,53.7%,14.3%
COc1ccc(C(=O)/C=C/c2cccc(Cl)c2Cl)cc1S(N)(=O)=O,-15.6% (active),18.7%,11.5%,-69.2% (active),-0.608% (active),21.9%,-56.3% (active),-2.67% (active),-71.2% (active),-79.3% (active)
COc1ccc(NC(=O)c2sc3nc(C(C)C)ccc3c2N)cc1,75.3%,71.7%,69.5%,93.2%,88%,61.4%,75.7%,59.2%,97.5%,113%
COc1ccc(C2=NN(c3ccccc3)C(c3ccc(OCc4ccccc4)c(OC)c3)C2)cc1OC (stereo not given),107%,124%,103%,109%,104%,105%,85.4%,101%,97.1%,94.1%
O=C(Nc1ccc(C(F)(F)F)cc1)Nc1ccc2oc(=O)ccc2c1,3.56% (active),26.6%,41.1%,50.1%,15.9%,-5.11% (active),-10.4% (active),14.1%,53.8%,-26.4% (active)
Cc1ccc([C@H]2C(C(=O)c3ccc(Cl)cc3)C3(N[C@@H]2c2ccccc2)C(=O)Nc2ccc(Br)cc23)cc1 (stereo not given in full),61.4%,66.7%,69.1%,69.9%,55.6%,21.9%,46.5%,38.4%,45.8%,49.3%
CN(C)CCCNC(=O)c1cc(NC(=O)c2cc(NC(=O)c3ccc(/C=C/c4ccccc4)cc3)cn2C)cn1C,43.9%,50.3%,73.4%,74.1%,19.5%,-1.72% (active),-16.4% (active),35.7%,42.3%,32%
COc1ccc(-c2nc(SC(C)C)nc(NCCc3c[nH]c4ccccc34)c2C#N)cc1,45.6%,40.8%,87.7%,51.5%,24.1%,39%,35.8%,47.1%,30.3%,45.7%
COCOc1cc2c(=O)c(C)c(C(=O)N[C@@H](Cc3ccccc3)C(O)C(=O)NCc3ccccc3)oc2cc1OC (stereo not given in full),30%,-40.2% (active),80.6%,6.54% (active),-9.86% (active),27.8%,-11% (active),51.7%,-0.746% (active),49.5%
C/C(=N\N=C\c1cc([N+](=O)[O-])ccc1Cl)c1ccc2c(c1)Nc1ccccc1S2,54.7%,53%,37.3%,15.7%,9.18% (active),54.1%,60.3%,29.3%,21.1%,61.3%
Nc1cccc(SCc2cc3ccccc3[nH]c2=O)c1,73.5%,69.8%,73.3%,42.7%,20%,74.6%,43.6%,33.2%,47.3%,29%
CC(=O)Nc1ccc(-c2nc3cc(-c4ccc(O)cc4)ccc3n2C)cc1,59.2%,90.1%,65.4%,83.8%,33.8%,36.4%,1.22% (active),69.7%,50.3%,71.3%
O=C(/C=C/c1ccc(-c2ccccc2)cc1)c1nc2ccccc2n1Cc1ccc(F)cc1,47.5%,-13.9% (active),64.5%,36.1%,36.5%,35.4%,64.1%,61.9%,30.7%,48.9%
CN1CCN(c2ccc(C(=O)/C=C/c3ccc(Br)cc3)cc2)CC1,52.4%,12.6%,62.8%,22.1%,64.4%,13.2%,52.8%,7.46% (active),19.5%,-14.7% (active)
N/C(=N\c1nc2ccccc2s1)NC(=O)NCCCCCCO,31.4%,36.2%,71.1%,43.5%,59.3%,22%,36%,55%,58.7%,88.1%
S=C(Nc1ccc(OCc2nc3ccccc3[nH]2)cc1)NC1CCCCC1,101%,105%,106%,95.1%,125%,109%,51.7%,105%,93%,110%
C/C(=N\N=C1/C(=O)Nc2ccccc21)c1ccc2c(c1)Nc1ccccc1S2,34.8%,56.3%,71.3%,82.9%,43.8%,82.7%,43.7%,66.9%,71.4%,52.6%
